HTR5A inv ag = HTR5A inverse agonism, opioid heterodimer counter-screen; 340,000 compounds, 0.083% hits; HTR5A cell line, luminescence; P47898; inhibition, % at 9.3 µM; in the data active means inhibition mostly above about 23%, no sharp cut-off; inactive means mostly below about 18%;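 further: 0% = cells with DMSO and 100% = no-cell wells with DMSO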
OPRM1-OPRD1 ag = OPRM1-OPRD1 heterodimerization agonism | P35372+P41143 | cells, luminescence | activation, % at 9.3 µM | 340,000 compounds, 0.3% hits | AID 504326;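 further: 0% = vehicle-treated cells and 100% = reference agonist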
Target sequence (P35372 whole entry, looked up): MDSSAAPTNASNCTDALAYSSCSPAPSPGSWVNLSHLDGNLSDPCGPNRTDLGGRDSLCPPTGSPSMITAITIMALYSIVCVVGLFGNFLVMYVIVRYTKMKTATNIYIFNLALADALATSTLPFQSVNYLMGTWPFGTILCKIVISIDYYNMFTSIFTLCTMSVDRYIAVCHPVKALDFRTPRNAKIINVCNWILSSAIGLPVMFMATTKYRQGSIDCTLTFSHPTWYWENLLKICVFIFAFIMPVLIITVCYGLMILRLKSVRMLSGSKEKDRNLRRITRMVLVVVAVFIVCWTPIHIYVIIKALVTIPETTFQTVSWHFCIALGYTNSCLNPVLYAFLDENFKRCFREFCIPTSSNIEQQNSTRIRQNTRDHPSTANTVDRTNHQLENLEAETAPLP
Target sequence (P41143 whole entry, looked up): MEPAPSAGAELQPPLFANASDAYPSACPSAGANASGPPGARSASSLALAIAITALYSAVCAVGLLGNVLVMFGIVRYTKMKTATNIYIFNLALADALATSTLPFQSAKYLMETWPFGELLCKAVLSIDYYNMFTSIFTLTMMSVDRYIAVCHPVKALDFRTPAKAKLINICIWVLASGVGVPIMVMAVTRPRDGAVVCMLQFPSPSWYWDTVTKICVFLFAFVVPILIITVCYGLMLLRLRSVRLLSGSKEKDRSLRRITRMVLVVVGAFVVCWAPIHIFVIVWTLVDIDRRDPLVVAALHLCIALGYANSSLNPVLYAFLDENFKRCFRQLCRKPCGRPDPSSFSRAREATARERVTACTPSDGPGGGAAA
MOR-DOR inv ag = inverse agonists of human mu-delta opioid receptor heterodimerization; P35372+P41143; cell-based MOR-DOR heterodimer luminescence, inverse agonism; inhibition, % at 9.3 µM; 340,000 compounds, 0.21% hits; AID 504357; in the data active means inhibition above about 22%, passing the limit was not always enough;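 further: 0% = cells with DMSO and 100% = wells without cells with DMSO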
HTR5A ag = counter-screen for OPRM1-OPRD1 agonists: human HTR5A agonism; P47898; HTR5A agonist assay, luminescence, cell-based; activation, % at 9.3 µM; 340,000 compounds, 0.61% hits; in the data active means activation mostly above about 9.5%, no sharp cut-off; inactive means mostly below about 7.6%;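 further: 0% = cells with vehicle only and 100% = reference agonist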
MOR-DOR ag conf = confirmation of human OPRM1-OPRD1 heterodimerization agonists. shares compounds with OPRM1-OPRD1 ag. cells, MOR-DOR heterodimerization, luminescence complementation. activation, % at 9.3 µM. 830 compounds, 45% hits. AID 504904;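 further: 0% = vehicle-treated cells and 100% = reference agonist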
HTR5A ag counter = HTR5A agonism, opioid heterodimer counter-screen. shares compounds with OPRM1-OPRD1 ag. 830 compounds, 8% hits. HTR5A agonist counterscreen, cell luminescence. activation, % at 9.3 µM; in the data active means activation above about 17%;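 further: 0% = vehicle-treated cells and 100% = reference agonist response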
* = called active by the depositor; i = inactive; nt = no result given. A selection: hits, their analogues and other compounds. The true share with any hit is near 1.1%. Unless noted, no stated cut-off is given here; in the data, active means activation above about 18%; inactive means the rest.

SMILES	HTR5A inv ag	OPRM1-OPRD1 ag	MOR-DOR inv ag	HTR5A ag	MOR-DOR ag conf	HTR5A ag counter
CSCCC(/C(O)=C(\C#N)c1nc2ccccc2[nH]1)N1C(=O)c2ccccc2C1=O (stereo not given)	-2	58*	-264	1	49*	1
Cc1ccc(N2CCN(c3ccc(NCc4nc5ccccc5n4C)cc3)CC2)cc1	9	283*	i	-3	46*	30*
Cc1ccc(C(C)NC(=O)Cc2cccs2)c(C)c1 (stereo not given)	-2	-2	12	1	nt	nt
Fc1ccc(C2c3cccn3CCN2C(=S)Nc2cccc(F)c2)cc1 (stereo not given)	-4	2	-9	2	nt	nt
O=P(CCCCCCCCCP(=O)(c1ccccc1)c1ccccc1)(c1ccccc1)c1ccccc1	-43	21*	-112	6	-1	-5
COc1ccc(CNCc2cn(-c3cccc(F)c3)nc2-c2ccc(C)o2)cc1	1	120*	i	0	0	0
CCOC(=O)c1c(C)[nH]c(C(=O)OCC(O)=C(C#N)c2nc3ccccc3[nH]2)c1C	-50	38*	-193	13*	31*	7
COc1ccc(N2C(=S)N=C(Nc3ccccc3)C23CCCCC3)cc1	-5	29*	-151	0	16	5
Nc1nonc1C(=O)NCCNCc1c(OCc2ccccc2F)ccc2ccccc12	-6	22*	-118	2	121*	6
c1cc(-c2cc3cc(N4CCOCC4)ccc3o2)cs1	-1	2	-11	0	nt	nt
S=C(NCCc1ccccc1)N1CCN(C23CC4CC(CC(C4)C2)C3)CC1	7	20*	-96	-3	10	1
CNC[C@H](CC1CCCCC1)NC[C@H](Cc1ccccc1)NCCC12CC3CC(CC(C3)C1)C2	-60	95*	i	0	164*	39*
COc1ccc(NC(=O)CN(C)CC(=O)Nc2ccc3c(c2)CCC3)cc1	-10	-2	11	-2	nt	nt
Cc1cc(C)c2nc(N3C(=O)C(O)=C(C(=O)c4ccco4)C3c3cccc(O)c3)sc2c1 (stereo not given)	-13	-2	10	5	nt	nt
COc1ccc(C(CNC(=O)c2cccc(NS(=O)(=O)c3ccc(Br)cc3)c2)N(C)C)cc1 (stereo not given)	14	74*	-384	-6	12	4
Cc1ccc(NC(=O)c2ncn(CCCN[C@H](C)c3cccc4ccccc34)n2)cc1C	-22	85*	-393	6	56*	-1
COc1cccc(N2CCN(c3ccc4nnc(CCC(=O)Nc5ccccn5)n4n3)CC2)c1	-11	-1	5	0	nt	nt
O=C(Nc1ncccc1O)c1ccc(Oc2ccccc2)cc1	3	-1	8	-1	nt	nt
CCC1Nc2ncnc(N3CCCCC3)c2N(Cc2ccc(Br)cc2)C1=O (stereo not given)	9	-4	20	-6	nt	nt
C=CCN1CCN(C(=O)c2cc3c(s2)CCCC3)CC1	23	-3	16	2	nt	nt
O=C(Nc1ccccc1N1CCOCC1)c1cccc(F)c1	-1	-2	9	0	nt	nt
CCOC(=O)C1=NOC(C(=O)NN(C)c2ncc(C(F)(F)F)cc2Cl)C1 (stereo not given)	0	-3	14	0	nt	nt
CC1(c2ccccc2)CC(C)(C)N2C(=O)C3(C(C#N)=C(N)Oc4cc(O)ccc43)c3cccc1c32 (stereo not given)	-3	20*	-106	1	47*	4
COc1cc(/C=N/NC(N)=S)ccc1OCC(=O)Nc1ccc(C)c(C)c1	7	22*	-125	-3	10	0
O=C(Nc1cccc(-c2nc3ccccc3[nH]2)c1)c1cccc(NC(=O)c2ccco2)c1	13	88*	-459	7	-2	-1
Cc1cc(/C=C2\SC(=Nc3ccc(F)cc3)NC2=O)c(C)n1-c1ccc(S(N)(=O)=O)cc1	-12	125*	i	4	24*	3
COC(=O)[C@@]1(C)[C@H]2C(=O)N(Cc3ccccc3)C(=O)[C@H]2[C@H]2CN=C(SCc3ccc(C)cc3)N21	1	-2	9	0	nt	nt
COc1ccc(/C=N/n2c(-c3ccco3)nc3ccccc3c2=O)cc1	-23	41*	-240	1	-5	-4
NC(CSC1(c2cccc3ccccc23)c2ccccc2-c2ccccc21)C(=O)O (stereo not given)	-6	4	-19	2	nt	nt

Assay outcomes deposited in PubChem BioAssay by The Scripps Research Institute Molecular Screening Center.
